# Data from PubChem BioAssay (NCATS).
# Active and inactive are the calls of the source. Calls come from the whole dose curve; as a rule, active = well fitted curve in the direction sought with a large enough effect; inactive = no such curve, though single readings can be large or run the other way.
# Target: Alpha-galactosidase (Coffea arabica) (UniProt Q42656)
# Experiment: Counterscreen for Glucocerebrosidase Inhibitors: qHTS Assay for Coffee Bean alpha-Galactosidase at pH 5.9 (AID 998)
# Conditions: coffee bean alpha-galactosidase enzyme assay; series mostly up to 76.9 µM
# Procedure, shortened: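 In 50 mM citric acid pH 5.9 with 0.005% Tween-20, coffee bean enzyme hydrolyses 80 uM 4-MU alpha-D-galactopyranoside over 20 min at RT. Activity is normalized to controls; AC50 comes from Hill-modelled concentration-response data.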
# Chain of Alpha-galactosidase (Coffea arabica) (Q42656 whole entry, looked up): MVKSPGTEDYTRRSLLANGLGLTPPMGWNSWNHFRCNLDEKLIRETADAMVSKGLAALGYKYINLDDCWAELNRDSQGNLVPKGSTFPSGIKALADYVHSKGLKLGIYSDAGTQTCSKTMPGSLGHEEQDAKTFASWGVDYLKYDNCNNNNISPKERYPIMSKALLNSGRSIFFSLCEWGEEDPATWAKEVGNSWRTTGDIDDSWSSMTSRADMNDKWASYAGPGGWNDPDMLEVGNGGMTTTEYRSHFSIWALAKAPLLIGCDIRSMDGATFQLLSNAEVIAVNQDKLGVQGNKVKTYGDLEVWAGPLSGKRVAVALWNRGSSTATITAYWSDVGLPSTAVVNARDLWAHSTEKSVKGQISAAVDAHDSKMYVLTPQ
row,SMILES,outcome
1,O=C1NCN(c2ccccc2)C12CCN(CCCC(c1ccc(F)cc1)c1ccc(F)cc1)CC2,inactive
2,CN1[C@@H]2CC[C@H]1CC(OC(=O)c1c[nH]c3ccccc13)C2 (some centres undefined),inactive
3,NC(=O)CC[C@@H](N)C(=O)O,inactive
4,Nc1c2c(nc3ccccc13)CCCC2,inactive
5,CC1=C(CC(=O)O)c2cc(F)ccc2/C1=C\c1ccc(S(C)=O)cc1 (centres undefined),inactive
6,c1cnc(N2CCN(Cc3ccc4c(c3)OCO4)CC2)nc1,inactive
7,CCc1cccc2c3c([nH]c12)C(CC)(CC(=O)O)OCC3 (centres undefined),inactive
8,Brc1c(NC2=NCCN2)ccc2nccnc12,inactive
9,CCNC(=O)N1CCN(CCCC(c2ccc(F)cc2)c2ccc(F)cc2)CC1,inactive
10,C(=C\c1ccccc1)/CN1CCN(C(c2ccccc2)c2ccccc2)CC1,inactive
11,COc1ccc(CN(CCN(C)C)c2ccccn2)cc1,inactive
12,Nc1ccn([C@H]2CC[C@@H](CO)O2)c(=O)n1,inactive
13,C[C@]12CCC(=O)C=C1CC[C@@H]1[C@@H]2C(=O)C[C@@]2(C)[C@H]1CC[C@]2(O)C(=O)CO,inactive
14,CN(C)CCCN1c2ccccc2Sc2ccc(C(F)(F)F)cc21,inactive
15,Clc1ccc(Cn2c(CN3CCCC3)nc3ccccc32)cc1,inactive
16,NC(N)=NCCC[C@H](N)C(=O)O,inactive
17,CN(C)C(=O)Oc1cccc([N+](C)(C)C)c1,inactive
18,O=C(O)c1cccnc1Nc1cccc(C(F)(F)F)c1,inactive
19,CN(C)CCOC(c1ccccc1)c1ccccc1,inactive
20,CCCC(C(=O)OCCN(CC)CC)(c1ccccc1)c1ccccc1,inactive

row,SMILES,outcome
1,CCCCNc1cc(C(=O)O)cc(S(N)(=O)=O)c1Oc1ccccc1,inactive
2,CSc1ccc(C(=O)c2[nH]c(=O)[nH]c2C)cc1,inactive
3,CN(C(=O)CCCOc1ccc2[nH]c(=O)ccc2c1)C1CCCCC1,inactive
4,CCN(CC)CCOCCOC(=O)C1(c2ccccc2)CCCC1,inactive
5,C[C@]12CCC(=O)C=C1CC[C@@H]1[C@@H]2CC[C@@]2(C)[C@H]1CC[C@]2(O)C(=O)CO,inactive
6,CCc1cccc(N(C)C(N)=Nc2cccc3ccccc23)c1,inactive
7,CCOC(=O)C(C)(C)Oc1ccc(Cl)cc1,inactive
8,NCCc1cnc[nH]1,inactive
9,c1cc(CN2CCCCC2)cc(OCCCNc2nc3ccccc3s2)c1,inactive
10,CCC(=O)c1ccc2c(c1)N(CCCN(C)C)c1ccccc1S2,inactive
11,CC(C)NCC(O)COc1ccc(COCCOC(C)C)cc1 (centres undefined),inactive
12,CCOC(=O)Nc1ccc(NCc2ccc(F)cc2)nc1N,inactive
13,Cc1ccc(N(CC2=NCCN2)c2cccc(O)c2)cc1,inactive
14,C#CCN(C)Cc1ccccc1,inactive
15,Oc1cc(O)c2c(c1)O[C@H](c1ccc(O)c(O)c1)[C@H](O)C2,inactive
16,CN(C)CCN(Cc1cccs1)c1ccccn1,inactive
17,OCc1cc(C(O)CNCCCCCCOCCCCc2ccccc2)ccc1O (centres undefined),inactive
18,O=C1N(c2ccccc2)c2ccccc2C1(Cc1ccncc1)Cc1ccncc1,inactive
19,COc1cc(C(=O)OCCCN2CCCN(CCCOC(=O)c3cc(OC)c(OC)c(OC)c3)CC2)cc(OC)c1OC,inactive
